Test results: PubChem BioAssay (Tox21)
Records with an inconclusive call do not appear. Unmarked numbers belong to inactive results. Calls follow the shape of the dose curve; as a rule, active = well fitted activation curve with a large enough effect in the signal ratio in the repeat runs (not every such curve was filed as active); inconclusive = weak or mixed curves, or effect the other way; inactive = flat fitted curve, though single readings scatter; the % refers to the signal ratio.

assay: qHTS assay to identify small molecule agonists of the endoplasmic reticulum stress response signaling pathway (AID 1159516); conditions: ESRE-bla HeLa, ER stress beta-lactamase reporter, 5 h; series mostly up to 61 µM; activation: at the top concentration
Description: National Center for Advancing Translational Sciences [NCATS]
NIH Chemical Genomics Center [NCGC]
U.S. Environmental Protection Agency [EPA]
National Institutes of Environmental Health Sciences [NIEHS]
National Toxicology Program [NTP]
U.S. Food and Drug Administration [FDA]
Endoplasmic Reticulum (ER) plays an important role in cellular signaling, protein folding/maturation, stress response, lipid biosynthesis, calcium storage and release etc. Under stress conditions, proteins in ER misfold or unfold, and leading to the expression of ER stress responsive genes. ER stress has been associated with a variety of pathophysiological conditions such as cancer, inflammation, neurodegenerative diseases, diabetes, ischemic heart disease etc. To identify the compounds that induce ER stress response, an ER stress reporter cell line, CellSensor ESRE-bla HeLa (Life Technologies, Carlsbad, CA) containing a beta-lactamase reporter gene under control of the Endoplasmic reticulum Stress Response Element (ESRE) was used to screen Tox21 10K compound library.
Tox21 Assay Protocol Summary:
ESRE-bla HeLa cells were dispensed at 1,500 cells/6 uL of assay medium per well into black wall/clear-bottom 1536-well plates using a Multidrop Combi (ThermoFisher Scientific, Waltham, MA) dispenser. After the assay plates were incubated at 37 C and 5% CO2 for an overnight, 23 nL of compounds dissolved in DMSO, positive controls or DMSO only was transferred to the assay plate by a Pintool station (Kalypsys, San Diego, CA). The assay plates were incubated at 37 C and 5% CO2 for 5 hr. One uL of LiveBLAzer B/G FRET substrate (Life Technologies) was added using a Flying Reagent Dispenser (Aurora Discovery, San Diego, CA) and the plates were incubated at room temperature for 2 hr. Fluorescence intensity (405 nm excitation, 460 nm and 530 nm emissions) was measured using an Envision plate reader (PerkinElmer, Shelton, CT).
% is scaled to controls: 0 for no effect and ±100 for the full control effect.

| Structure (SMILES) | activation |
| --- | --- |
| c1ccc(SCCSc2ccccc2)cc1 | -0.503% |
| C#CC(O)C(CC)CCCC (stereo not given) | -1.61% |
| COc1cccc(OC)c1 | -6.28% |
| CCN(CC)C(=O)c1ccc(O)c(OC)c1 | 0.246% |
| CC12CCC(CC1=O)C2(C)C (stereo not given) | -0.609% |
| COc1nc(C)nc(N)n1 | -2.39% |
| COC(=O)c1ccc(C(=O)OC)c(C(=O)OC)c1 | 0.602% |
| CC1CCN(CCCC(=O)c2ccc(F)cc2)CC1 | -0.0533% |
| CC(C)(C)C(=O)/C=C/c1ccc(Cl)cc1 | -4.56% |
| CC(C)=CC(=O)O | -0.33% |
| CC(C=O)Cc1ccc(C(C)C)cc1 (stereo not given) | 3.03% |
| Cc1cc(C)cc(OCC2CNC(=O)O2)c1 (stereo not given) | -3.56% |
| C=C(C)C1CC=C(C)C(O)C1 (stereo not given) | 2.06% [at 78.8 µM] |
| Nc1cc(N)cc(C(=O)O)c1 | 1.72% |
| COc1cc(CCC(C)=O)ccc1O | -0.507% |
| CCCCCCCCCCCCCCC | 0.409% |
| CC(C)CCCCCCN | 0.854% |
| CC(C)(O)Cc1ccccc1 | 1.39% |
| NS(=O)(=O)c1cc2c(cc1C(F)(F)F)NC(Cc1ccccc1)NS2(=O)=O (stereo not given) | 2.47% |
| Cc1ccccc1Br | -0.895% |

| Structure (SMILES) | activation |
| --- | --- |
| N#CC1(O)CCCCC1 | 3.06% [at 78.8 µM] |
| O=C(O)c1ccccc1S | 0.421% |
| O=C1C(CCS(=O)c2ccccc2)C(=O)N(c2ccccc2)N1c1ccccc1 (stereo not given) | 0.137% |
| CCN(CC)S(=O)(=O)c1ccc(C(=O)O)cc1 | -3.94% |
| CC(C)CCOC(=O)CC(C)C | 2.25% |
| CCOC(=O)Nc1ccc2c(c1)N(C(=O)CCN1CCOCC1)c1ccccc1S2 | -3.9% |
| C=C(C)C(=O)NCCC[N+](C)(C)C | -0.248% |
| OC[C@H]1O[C@@H]2O[C@H]3[C@H](O)[C@@H](O)[C@@H](O[C@H]4[C@H](O)[C@@H](O)[C@@H](O[C@H]5[C@H](O)[C@@H](O)[C@@H](O[C@H]6[C@H](O)[C@@H](O)[C@@H](O[C@H]7[C@H](O)[C@@H](O)[C@@H](O[C@H]8[C@H](O)[C@@H](O)[C@@H](O[C@H]9[C@H](O)[C@@H](O)[C@@H](O[C@H]1[C@H](O)[C@H]2O)O[C@@H]9CO)O[C@@H]8CO)O[C@@H]7CO)O[C@@H]6CO)O[C@@H]5CO)O[C@@H]4CO)O[C@@H]3CO | 4.18% [at 28.5 µM] |
| CCCc1ccccc1O | 1.58% |
| COC(=O)C1=C(C)NC(C)=C(C(=O)OCC(C)=O)C1c1ccccc1[N+](=O)[O-] (stereo not given) | -2.53% |
| CC(C)CCCC(C)NCCC(C)C (stereo not given) | -0.0405% |
| Nc1[nH]c(=O)ncc1F | 0.941% |
| NC(=O)CCCCC1CCSS1 (stereo not given) | 1.55% |
| CCN1CCCC1CNC(=O)c1cc(S(N)(=O)=O)ccc1OC (stereo not given) | -0.0413% |
| C#CC(C)(O)CC(C)C (stereo not given) | 1.91% |
| CN(C)CCn1nnnc1SCC1=C(C(=O)O)N2C(=O)[C@@H](NC(=O)Cc3csc(N)n3)[C@H]2SC1 | -0.919% |
| CCCCCC[C@@H](CCC)C(=O)O | 8.89% |
| COC(=O)[C@H]1[C@H]2C[C@@H]3c4[nH]c5cc(OC)ccc5c4CCN3C[C@H]2C[C@@H](OC(=O)COc2ccc(OC)cc2)[C@@H]1OC | 3.69% |
| CCCCNc1ccccc1 | 1.85% |
| CCCCCCC(=O)OCC | -0.505% |
